# According to PubChem BioAssay (Tox21):
# Values joined by “and” are separate entries in the source; they are usually repeats but may differ in a detail not shown here. Identical values can stand only once. Inconclusive results are not listed. Where a call stands in place of a potency, no number is given. The source holds several records for some structures; these can differ, active in one and inactive in another. Active and inactive are the calls of the source. Calls follow the shape of the full dose curve. Square brackets hold non-standard residues; d marks the D form. Peptide text beside a SMILES is read from it. pGlu = O=C1CC[C@@H](C(=O)O)N1
# Test: p53 small molecule agonists, cell-based qHTS assay: qHTS cell viability counter screen (AID 1963581); also: nearly all actives have a fitted effect of over 45% in size
# Conditions: p53RE-bla HCT-116 viability, ATP luminescence, 16 h; series mostly up to 66 µM
# Source text: National Center for Advancing Translational Sciences [NCATS]
# Division of Preclinical Innovation [DPI]
# U.S. Environmental Protection Agency [EPA]
# National Institutes of Environmental Health Sciences [NIEHS]
# National Toxicology Program [NTP]
# U.S. Food and Drug Administration [FDA]
# p53, a tumor suppressor protein, is activated following cellular insult, including DNA damage and other cellular stresses. The activation of p53 regulates cell fate by inducing DNA repair, cell cycle arrest, apoptosis, or cellular senescence. The activation of p53, therefore, is a good indicator of DNA damage and other cellular stresses. The CellSensor p53RE-bla HCT-116 cell line (Invitrogen) contains a stably integrated beta-lactamase reporter gene under control of the p53 response elements. The activation of the reporter gene under culture conditions can be detected by fluorescence intensity. This cell line was used to screen the Tox21 compound library in a 1536-well plate format and to identify agonists that activate the p53 signaling pathway. The cytotoxicity of the Tox21 compound library against the p53 RE-bla HCT-116 cell line was tested in parallel by measuring the intra cellular ATP content in the same wells.
# Tox21 Assay Protocol Summary:
# The p53RE-bla cells were dispensed at 4,000 cells/5 ul/well in 1536-well black wall/clear bottom plates using a Multidrop dispenser. After the assay plates were incubated at a 37 C/5% CO2 incubator for 5 hours, 23 nL of compounds dissolved in DMSO, positive controls or DMSO only was transferred to the assay plate by a pin tool. The plates were incubated at 37 C for 16 hours. After 1 uL of LiveBLAzerTM B/G FRET substrate was added using a Flying Reagent Dispenser, the plates were incubated at room temperature for 2 hours, and fluorescence intensity was measured by an Envision plate reader. For cell viability readout that measures cytotoxicity, 4 ul/well of CellTiter-Glo reagent was added into the assay plates using a Flying Reagent Dispenser. After 30 min incubation at room temperature, the luminescence intensity in the plates was measured using a ViewLux plate reader.
# Potency is read from the fitted curve at half-maximal effect.
Structure (SMILES),Potency,"activity change, negative = cytotoxicity"
C=Cc1ccc(C=C)cc1,inactive,
Cc1coc2ccccc2c1=O,inactive,
Cc1c(Cl)c(=O)oc2cc(O)ccc12,inactive,
Nc1ccc2cc(S(=O)(=O)O)cc(O)c2c1N=Nc1ccccc1C(F)(F)F,inactive,
CC(=O)c1ccccc1[N+](=O)[O-],inactive,
CCCCCC/C=C\CCCCCCCC(=O)O,inactive,
BrCc1cccc(Oc2ccccc2)c1,inactive,
COc1ccc(COC=O)cc1,inactive,
CCCCCCCCCCCCCCCCN,inactive,
OC/C(Br)=C(\Br)CO,inactive,
Cc1oc2c(NC(=O)c3c(Cl)cccc3Cl)cccc2c1C(C)(C)O,inactive,
CO/N=C(/C(=O)N[C@@H]1C(=O)N2C(C(=O)OCOC(=O)C(C)(C)C)=C(C)CS[C@H]12)c1csc(N)n1,inactive,
CCN(CC)CCNC(=O)COc1ccc(OC)cc1,inactive,
CCCCC(CC)CN1CN(CC(CC)CCCC)CC(C)(N)C1 (stereo not given),inactive,
CN(C)CCOC(=O)C(c1ccccc1)C1(O)CCCC1 (stereo not given),inactive,
O=C(O)CCCCCCCCCC(=O)O,inactive,
Cc1ccccc1S,inactive,
Cc1ccc(N/N=c2\c(=O)cc/c(=N\Nc3ccc(S(=O)(=O)O)cc3)c2=O)c(C)c1,inactive,
CC(=O)CCC1=C(C)CCCC1(C)C,inactive,
O=c1oc2cc(O)ccc2c2oc3cc(O)ccc3c12,inactive,

Structure (SMILES),Potency,"activity change, negative = cytotoxicity"
O=C1CCCN1C1CCCCC1,inactive,
Nc1ccc(/C=C/c2ccc(N)cc2S(=O)(=O)O)c(S(=O)(=O)O)c1,,-1.67% [at 0.249 µM] (inactive)
C[C@@]12CCC[C@H]1[C@@H]1CC[C@H]3C[C@@H](O)CC[C@]3(C)[C@H]1CC2,inactive,
CC(C)CO,inactive,
O=C(Cl)c1ccc(F)c(Cl)c1,inactive,
CCNC(=O)[C@@H]1CCCN1C(=O)[C@H](CCCN=C(N)N)NC(=O)[C@H](CC(C)C)NC(=O)CNC(=O)[C@H](Cc1ccc(O)cc1)NC(=O)[C@H](CO)NC(=O)[C@H](Cc1c[nH]c2ccccc12)NC(=O)[C@H](Cc1cnc[nH]1)NC(=O)[C@@H]1CCC(=O)N1 ([pGlu]HWSYGLRP-NHEt),inactive,
O=C1OC(=O)c2cc(Oc3ccc4c(c3)C(=O)OC4=O)ccc21,inactive,
Nc1c[n+](N2CCOCC2)no1,inactive,
CCCCOCCOCCOCc1cc2c(cc1CCC)OCO2,41.3 µM (active) and inactive,
C[C@H]1O[C@@H](O[C@H]2[C@@H](O)C[C@H](O[C@H]3[C@@H](O)C[C@H](O[C@H]4CC[C@@]5(C)[C@H](CC[C@@H]6[C@@H]5C[C@@H](O)[C@]5(C)[C@@H](C7=CC(=O)OC7)CC[C@]65O)C4)O[C@@H]3C)O[C@@H]2C)C[C@H](O)[C@@H]1O,102 nM (active) and 90.3 nM (active),
O=C1NC(=O)c2cccc3cccc1c23,inactive,
Nc1ccc(F)cc1F,inactive,
CC(C)COC(=O)c1ccc(O)cc1,inactive,
CC(C)(C)c1ccc(OCC2CO2)cc1 (stereo not given),inactive,
CC(C)(CO)C(O)C(=O)NCCCO (stereo not given),inactive,
CCOC(=O)C(F)(F)F,inactive,
C=CCCCCCCCCCCCCCC,,-15.7% [at 13.5 µM] (inactive)
O=C(CS(=O)Cc1ccco1)NC/C=C\COc1cc(CN2CCCCC2)ccn1 (stereo not given),inactive,
C1CCC2=NCCCN2CC1,inactive,
CC1(C)CC(O)CC(C)(C)N1[O],inactive,
